Active and inactive are the calls of the source.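 How the source made its calls: active means fitted half-maximal concentration AC50 at or below ten times the highest valid tested dose, with signal falling as DNA is displaced (actives reach about 34 µM in these data); inconclusive means flat fit at moderate signal loss, or poor fit quality; inactive means the rest, including signal rising instead of falling.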

The nature of the experiment: DNA intercalators displacing acridine orange, dose response, artefact control for KSHV LANA DNA-binding inhibitor project, biochemical, fluorescence polarization, cherry-picked samples, set 2 (AID 504727). As to conditions: AC50: Acridine orange-DNA displacement; series mostly up to 35 µM. (In general: Fluorescence polarisation rises when a labelled molecule tumbles more slowly, as on binding a larger partner.)
By AC50 is commonly meant the concentration giving half of the maximal activity seen. For the compound `O=C(O)c1ccc(NS(=O)(=O)c2ccc3c(c2)C2C=CCC2C(c2ccccc2F)N3)cc1` (configuration not stated), the AC50 entry was “inactive”.

In the case of `COc1cccc2c1C(=O)c1c(O)c3c(c(O)c1C2=O)C[C@](O)(C(C)=O)C[C@H]3O[C@@H]1C[C@@H](N)[C@@H](O)[C@@H](C)O1`, the AC50 is 2.98 µM (active).

With `CCN(C(=O)COC(=O)c1nc2nc(C)cc(C)n2n1)C1CCCCC1`, the AC50 result was “inactive”.

On to `Cc1ccc(CSc2ncnc3onc(C)c23)cc1`, for which the AC50 entry is “inactive”.

As for `COc1ccc(NS(=O)(=O)c2ccc3c(c2)[C@H]2C=CC[C@H]2[C@@H](c2ccc(C(=O)O)cc2)N3)cc1`, the AC50 entry was “inactive”.

With `Brc1c(CSc2nncc3ccccc23)nc2ccccn12`, the AC50 result was “inactive”.

Consider `CCCCn1c(N)c(N(CCOC)C(=O)c2cc(C)oc2C)c(=O)[nH]c1=O`, for which the AC50 result was “inactive”.

Turning to `CN1CCN(C(=S)c2ccc(N(C)C)cc2)CC1`, the AC50 entry was “inactive”.

Regarding `O=C(CSc1nc2ccccc2[nH]1)Nc1cccc(S(=O)(=O)N2CCOCC2)c1`, the AC50 result is “inactive”.

As to `Nc1ccc2cc3[nH]c4cc(N)ccc4c3nc2c1`, the AC50 is 1.48 µM (active).

For `O=C(O)/C(=C\c1cccs1)Sc1nnc(-c2ccc(F)cc2)o1`, the AC50 result was “inactive”.

Consider `CCOC(=O)C1Nc2ccccc2C2C(O)C(O)CC12` (configuration not stated), for which the AC50 entry was “inactive”.

Take `CCOC(=O)C1Nc2ccc(C(=O)O)cc2C2C=CCC12` (configuration not stated): the AC50 result is “inactive”.

Take `CCn1c(-c2ccc([N+](=O)[O-])cc2)n[nH]c1=S`: the AC50 result is “inactive”.

With `CCOC(=O)C1C2C=CC3(CN(c4cccc(Cl)c4)C(=O)C13)O2` (configuration not stated), the AC50 result is “inactive”.

Regarding `O=C1/C(=C/C=C/c2ccco2)SC(=S)N1NS(=O)(=O)c1ccccc1`, the AC50 result is “inactive”.

Take `O=C(O)c1ccc(-n2cccc2/C=C2/NC(=O)N(c3cccc(Cl)c3)C2=O)cc1`: the AC50 entry was “inactive”.

As for `O=C1CCCC(O)=C1N=Nc1ccc(C(=O)O)cc1`, the AC50 result was “inactive”.

For `Cc1cccc(Nc2nc(N)c([N+](=O)[O-])c(NCc3ccccc3)n2)c1`, the AC50 entry was “inactive”.

Regarding `Nc1ccc(C(=O)Nc2ccc3c(O)cc(S(=O)(=O)O)cc3c2)cc1`, the AC50 result is “inactive”.

With `CC(=O)Nc1ccc(S(=O)(=O)Nc2ccccc2N2CCOCC2)cc1`, the AC50 entry was “inactive”.

For the compound `O=C(CCN1C(=O)/C(=C/c2ccco2)SC1=S)Nc1ccc(C(=O)O)c(O)c1`, the AC50 entry is “inactive”.

Values taken from PubChem BioAssay AID504727 (Broad Institute, 2011).
